# Results: PubChem BioAssay (NCATS)
# Records with an inconclusive call do not appear. Where a call stands in place of a potency, no number is given. Active and inactive are the calls of the source. Calls follow the shape of the dose curve; as a rule, active = well fitted curve in the direction sought with a large enough effect; inconclusive = small, poorly fitted or top-dose-only effect, or another doubt; inactive = no such curve, though single readings can be large; an effect the other way counts as inactive or inconclusive.
# Columns and labels:
# [1] = qHTS to identify inhibitors of the type 1 interferon - major histocompatibility complex class I in skeletal muscle: primary screen against the NCATS Pharmaceutical Collection (AID 1347407);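 also: luminescence of HiBiT knocked into endogenous HLA-B as interferon-induced MHC class I level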; also: potency is read from the fitted curve at half-maximal effect
# Outline: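 Luminescence from HiBiT-tagged endogenous HLA-B*08:01 served as the read-out of IFN-beta-induced MHC class I in CRISPR-engineered C25cl48 myoblasts. Cells received 4 ng/ml IFN-beta plus compound (high final 46 uM, […]) for 24 h.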
# [2] = biological target: Protein phosphatase 1D (Homo sapiens) (UniProt O15297); assay: Rhodamine-PBP qHTS Assay for Modulators of WT P53-Induced Phosphatase 1 (WIP1) (AID 1347425)
# Sequence of Protein phosphatase 1D (Homo sapiens) (O15297 whole entry, looked up): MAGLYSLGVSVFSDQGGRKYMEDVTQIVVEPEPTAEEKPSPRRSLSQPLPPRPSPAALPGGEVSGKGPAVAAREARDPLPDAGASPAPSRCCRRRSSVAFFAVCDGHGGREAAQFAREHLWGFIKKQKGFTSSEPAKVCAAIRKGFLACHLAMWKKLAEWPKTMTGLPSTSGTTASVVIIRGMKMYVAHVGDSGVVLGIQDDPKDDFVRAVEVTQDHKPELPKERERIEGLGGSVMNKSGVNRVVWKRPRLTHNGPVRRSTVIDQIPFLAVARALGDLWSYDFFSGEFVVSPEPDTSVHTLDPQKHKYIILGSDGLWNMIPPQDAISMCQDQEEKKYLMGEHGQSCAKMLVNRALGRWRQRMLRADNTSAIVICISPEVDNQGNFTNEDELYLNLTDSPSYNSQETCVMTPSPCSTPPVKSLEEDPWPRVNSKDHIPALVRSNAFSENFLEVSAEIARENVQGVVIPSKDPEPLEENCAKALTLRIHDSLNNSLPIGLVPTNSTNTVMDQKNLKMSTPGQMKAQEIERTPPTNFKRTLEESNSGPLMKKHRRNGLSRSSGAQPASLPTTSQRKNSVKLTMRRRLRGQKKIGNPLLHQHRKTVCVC
# Outline: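 WIP1 (5 nM final) was preincubated with compound for 1 hour at room temperature. It then dephosphorylated 10 uM VEPPL-pS-QETFS peptide in Tris-HCl pH 7.5 with 30 mM MgCl2. Released Pi was detected by 10 uM Rh-PBP fluorescence (ex 525/em 598 nm) read at 1-min intervals for 11 min, as delta f1 - f0.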
# [3] = Primary qHTS for inhibitors of La Crosse Virus (LACV) - induced cell death in SH-SY5Y cells (AID 1508616);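 also: top concentration of the series differs between compounds; higher means more rescue of cells from virus-induced death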
# Outline: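 Rescue of virus-induced death was read as ATPLite luminescence after 6 days at 37C, scaled between DMSO wells with LACV and without virus. Cells were SH-SY5Y, 6000/well, infected at 0.01 MOI after compound addition.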
# [4] = biological target: Calcium and integrin-binding protein 1 (Homo sapiens) (UniProt Q99828); assay: Primary qHTS for Identification of Calcium Integrin Binding Protein 1 (CIB1) Competitor (AID 1508620); also: potency is read from the fitted curve at half-maximal effect
# Sequence of Calcium and integrin-binding protein 1 (Homo sapiens) (Q99828 whole entry, looked up): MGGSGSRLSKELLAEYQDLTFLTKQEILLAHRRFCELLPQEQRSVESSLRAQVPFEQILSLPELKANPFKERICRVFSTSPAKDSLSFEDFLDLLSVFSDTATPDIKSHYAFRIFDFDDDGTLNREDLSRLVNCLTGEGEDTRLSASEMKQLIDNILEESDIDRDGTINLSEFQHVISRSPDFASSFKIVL
# Outline: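 Fluorescence polarization competition: GST-tagged CIB1 (1 uM final) preincubated with compound 15 min at room temperature, then FITC-labelled alphaIIb peptide (100 nM final) added. After 15 min at room temperature, polarization read at Ex 480/Em 540.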
# [5] = qHTS for inhibitors of adenylyl cyclases using a fission yeast platform: a pilot screen against the NCATS LOPAC library (AID 1347410)
# Outline: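 Fission yeast qHTS: CHP2027 cells (AC9-GNAS-PDE4D2, fbp1-GFP), 5x10^6 cells/mL working density, EMM + His/Lys/Ura; LOPAC at up to 57 µM final; 18 h dark, 30C; GFP by laser cytometry. DPI positive control, DMSO vehicle.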
# [6] = Validation qHTS assay for inhibitors of Activation Induced Cytidine Deaminase (AID): UDG Counterscreen signal (AID 1347427)
# Outline: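 Fluorescence at 560 nm excitation, 665 nm emission reports UDG signal after 250 mM NaOH (2x) addition and 30 min. Enzymes (AID 1 uM, UDG 2 U/mL, at 4/3x) preincubated 10 min with compound, then 4 h with 4x 250 nM DJC20/DJC23 substrate at room temperature.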
# [7] = biological target: Single-stranded DNA cytosine deaminase (Homo sapiens) (UniProt Q9GZX7); assay: Validation qHTS assay for inhibitors of Activation Induced Cytidine Deaminase (AID): AID signal (AID 1347429)
# Sequence of Single-stranded DNA cytosine deaminase (Homo sapiens) (Q9GZX7 whole entry, looked up): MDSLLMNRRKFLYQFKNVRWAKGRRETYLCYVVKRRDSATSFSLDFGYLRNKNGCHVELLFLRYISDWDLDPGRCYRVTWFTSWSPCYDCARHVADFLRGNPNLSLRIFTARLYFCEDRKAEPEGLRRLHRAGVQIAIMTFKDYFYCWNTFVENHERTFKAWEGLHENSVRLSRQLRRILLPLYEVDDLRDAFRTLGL
# Outline: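 Compounds (final up to 114 uM) preincubated with AID plus UDG; 250 nM DJC20/DJC23 substrate mix (4x stock) added, 4 hr at room temperature, then NaOH, 30 min. Read 1 fluorescence at 540 nm excitation, 590 nm emission.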
# [8] = biological target: Protein phosphatase 1D (Homo sapiens) (UniProt O15297); assay: RapidFire Mass Spectrometry qHTS Assay for Modulators of WT P53-Induced Phosphatase 1 (WIP1) (AID 1347424); also: series mostly up to about 63 µM
# Outline: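 RapidFire MS readout of dephosphorylated VEPPL-S-QETFS product, with 1 uM isotope-labelled peptide standard. Reaction: 10 nM WIP1, 2 uM phosphopeptide substrate, 5 min, room temperature, after 1 h compound preincubation; stopped with 0.5% formic acid.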
smiles,measurement,setting,value
NC(=O)NC1N=C([O][Al])NC1=O (configuration not stated),Potency,[1],inactive
same,outcome,[2],inactive
same,outcome,[3],inactive
same,Potency,[4],inactive
CCn1ccc(NS(=O)(=O)c2ccc(N)cc2)nc1=O,Potency,[1],inactive
same,outcome,[2],inactive
same,outcome,[3],inactive
same,Potency,[4],inactive
COC(=O)[C@H]1[C@H]2C[C@@H]3c4[nH]c5cc(OC)ccc5c4CCN3C[C@H]2C[C@@H](OC(=O)/C=C/c2ccc(O)c(OC)c2)[C@@H]1OC,Potency,[1],inactive
same,outcome,[2],inactive
same,outcome,[3],inactive
same,Potency,[4],inactive
COc1ccccc1N1CCN(CC(O)COc2cc(OC)c(OC)c(OC)c2)CC1 (configuration not stated),Potency,[1],inactive
same,outcome,[2],inactive
same,outcome,[3],inactive
same,Potency,[4],inactive
CCCCCCCCCCCCCCCC[N+](C)(C)Cc1ccccc1,Potency,[1],23.6 µM (active)
same,outcome,[2],inactive
same,outcome,[3],inactive
same,Potency,[4],inactive
CCN(CC)CC(=O)Nc1c(C)cccc1C(=O)OC,Potency,[1],inactive
same,outcome,[2],inactive
same,outcome,[3],inactive
same,Potency,[4],inactive
CCOC(=O)[C@H](CCc1ccccc1)N[C@@H](C)C(=O)N(CC(=O)O)C1Cc2ccccc2C1,Potency,[1],inactive
same,outcome,[2],inactive
same,outcome,[3],inactive
same,Potency,[4],inactive
CCc1cccc2c(CCO)c[nH]c12,Potency,[1],inactive
same,outcome,[2],inactive
same,outcome,[3],inactive
same,Potency,[4],inactive
CC(C)=CCC/C(C)=C/CC/C(C)=C/C(=O)OCC(=O)[C@@]1(O)CC[C@H]2[C@@H]3CCC4=CC(=O)C=C[C@]4(C)[C@H]3[C@@H](O)C[C@@]21C,Potency,[1],inactive
same,outcome,[2],inactive
same,Potency,[4],inactive
COc1cccc2c1[C@@H]1CN(CCCCn3c(=O)[nH]c4c(sc5ncc(-c6ccccc6)nc54)c3=O)C[C@@H]1CO2,outcome,[5],inactive
same,outcome,[6],inactive
same,outcome,[7],inactive
Cc1oc(-c2ccccc2)nc1CCC(=O)c1ccc(CC2SC(=O)NC2=O)cc1 (configuration not stated),Potency,[1],inactive
same,Potency,[4],inactive
CC(=O)O[C@@H]1CC2C3CCc4cc(OC(=O)c5ccccc5)ccc4C3CCC2(C)[C@H]1OC(C)=O (some centres not stated),Potency,[8],inactive
same,outcome,[2],inactive
same,outcome,[3],inactive
same,Potency,[4],inactive
Nc1ccc2cc3ccc(N)cc3nc2c1,Potency,[8],inactive
same,outcome,[2],inactive
same,outcome,[3],inactive
same,Potency,[4],2.24 µM (active)
CCCC(=O)O[C@]1(C(=O)COC(=O)CC)CC[C@H]2[C@@H]3CCC4=CC(=O)CC[C@]4(C)[C@H]3[C@@H](O)C[C@@]21C,Potency,[8],inactive
same,outcome,[2],inactive
same,outcome,[3],inactive
same,Potency,[4],inactive
CCCCCC[C@@H](CCC)C(=O)O,Potency,[8],inactive
same,outcome,[2],inactive
same,outcome,[3],inactive
same,Potency,[4],inactive
C[C@@H]1CCC[C@H](C)N1CCCC(O)(c1ccccc1)c1ccccn1 (some centres not stated),Potency,[8],inactive
same,outcome,[2],inactive
same,outcome,[3],inactive
same,Potency,[4],inactive
CC(NN)c1ccccc1 (configuration not stated),Potency,[8],inactive
same,outcome,[2],inactive
same,outcome,[3],inactive
same,Potency,[4],inactive
CCOc1ccccc1OCC1CNCCO1 (configuration not stated),Potency,[8],inactive
same,outcome,[2],inactive
same,outcome,[3],inactive
same,Potency,[4],inactive
Cc1cc(OCCOCC[N+](C)(C)Cc2ccccc2)ccc1C(C)(C)CC(C)(C)C,Potency,[8],inactive
same,outcome,[2],inactive
same,outcome,[3],inactive
same,Potency,[4],inactive
Oc1ccc(CCNCCCCCCNCCc2ccccc2)cc1O,Potency,[8],inactive
same,outcome,[2],inactive
Nc1ccc(O)cc1,Potency,[8],inactive
same,outcome,[2],inactive
same,outcome,[3],inactive
Cc1ccc(-c2ccccc2C#N)cc1,Potency,[8],inactive
same,outcome,[2],inactive
same,outcome,[3],inactive
same,Potency,[4],inactive
CCCCCCCCCCCCCCCCCCNC(=O)OC1CCN(C(=O)OC[C@H](COC(=O)N(Cc2cccc[n+]2CC)C(=O)c2ccccc2OC)OC)CC1,Potency,[8],inactive
same,outcome,[2],inactive
same,outcome,[3],inactive
Cc1nc([N+](=O)[O-])cn1-c1ccc([N+](=O)[O-])cc1,Potency,[8],inactive
same,outcome,[2],inactive
same,outcome,[3],inactive
same,Potency,[4],inactive
O=C1NCCN1CCN1CCC(c2cn(-c3ccc(F)cc3)c3ccc(Cl)cc23)CC1,Potency,[8],inactive
same,outcome,[2],inactive
same,outcome,[3],inactive
same,Potency,[4],inactive
OCCOCCN1CCN(C(c2ccccc2)c2ccc(Cl)cc2)CC1 (configuration not stated),Potency,[1],inactive
same,outcome,[3],inactive
same,Potency,[4],inactive
CCCCCCCCCCCC[N+](C)(C)Cc1ccccc1,Potency,[8],inactive
same,outcome,[2],inactive
same,outcome,[3],inactive
CCCCC(=O)OCC(=O)[C@H]1[C@H](C)C[C@H]2[C@@H]3C[C@H](F)C4=CC(=O)C=C[C@]4(C)[C@@]3(F)[C@@H](O)C[C@@]21C,Potency,[8],inactive
same,outcome,[2],inactive
same,outcome,[3],inactive
same,Potency,[4],inactive
O=C1c2ccccc2CCc2ccccc21,Potency,[8],inactive
same,outcome,[2],inactive
same,outcome,[3],inactive
same,Potency,[4],inactive
Cc1ccc(C(=O)Oc2ccc(C(O)CNC(C)(C)C)cc2OC(=O)c2ccc(C)cc2)cc1 (configuration not stated),Potency,[8],inactive
same,outcome,[2],inactive
same,outcome,[3],inactive
CCOC(=O)C1=C(C)NC(C)=C(C(=O)OCC)C1c1ccccc1/C=C/C(=O)OC(C)(C)C,Potency,[8],inactive
same,outcome,[2],inactive
same,outcome,[3],inactive
same,Potency,[4],inactive
CO/N=C(\C(=O)O)c1csc(NC(=O)CCl)n1,Potency,[8],inactive
same,outcome,[2],inactive
same,outcome,[3],inactive
same,Potency,[4],inactive
O=C(OCC(O)CO)c1ccccc1Nc1ccnc2c(C(F)(F)F)cccc12 (configuration not stated),Potency,[8],inactive
same,outcome,[2],inactive
same,outcome,[3],inactive
same,Potency,[4],inactive
C[C@]12CCC(=O)C=C1CC[C@@H]1[C@@H]2[C@@H](O)C[C@@]2(C)[C@H]1CC[C@]2(O)C(=O)COC(=O)CCC(=O)O,Potency,[8],inactive
same,outcome,[2],inactive
same,outcome,[3],inactive
COc1c(N2C[C@@H]3CCCN[C@@H]3C2)c(F)cc2c(=O)c(C(=O)O)cn(C3CC3)c12,Potency,[8],inactive
same,outcome,[2],inactive
same,outcome,[3],inactive
same,Potency,[4],inactive
CCCCCCCCCCCCCC[N+](C)(C)C,Potency,[8],inactive
same,outcome,[2],inactive
same,outcome,[3],inactive
same,Potency,[4],inactive
